Source: PubChem (National Center for Advancing Translational Sciences (NCATS))
FLuc counter – counter-screen for miR-21 project: firefly luciferase inhibitors or activators | purified FLuc, Km substrates, luminescence inhibition | 360,000 compounds, 6.9% hits | Potency, µM (titrated, usually from 57.5 µM), for inactives: at the top dose activity change, negative = inhibition, most hits filed as inhibitors;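 also: plate controls were vehicle for no effect and reference inhibitor for full effect; nearly all actives have a fitted effect of over 55% in size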
Target sequence (P08659 whole entry, looked up): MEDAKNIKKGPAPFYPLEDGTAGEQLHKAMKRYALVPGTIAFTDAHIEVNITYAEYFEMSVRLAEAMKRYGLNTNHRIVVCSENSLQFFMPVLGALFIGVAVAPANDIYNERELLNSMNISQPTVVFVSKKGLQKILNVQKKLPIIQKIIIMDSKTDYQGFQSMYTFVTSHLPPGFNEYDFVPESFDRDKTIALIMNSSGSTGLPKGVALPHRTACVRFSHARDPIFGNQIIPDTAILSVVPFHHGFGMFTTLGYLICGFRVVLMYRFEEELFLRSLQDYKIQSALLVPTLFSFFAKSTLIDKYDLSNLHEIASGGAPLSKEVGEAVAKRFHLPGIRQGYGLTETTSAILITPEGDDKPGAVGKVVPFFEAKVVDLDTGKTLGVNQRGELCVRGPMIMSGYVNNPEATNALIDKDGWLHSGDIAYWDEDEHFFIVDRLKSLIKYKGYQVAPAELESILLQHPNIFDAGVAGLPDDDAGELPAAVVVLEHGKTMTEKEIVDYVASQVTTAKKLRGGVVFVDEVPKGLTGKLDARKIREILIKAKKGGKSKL
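Purified P. pyralis luciferase (10nM final) with 10uM D-luciferin and 10uM ATP (Km levels) in 50mM Tris acetate pH 7.5, 10mM Mg acetate, 0.01% Tween-20, 0.05% BSA; qHTS 6-point titration, ~60 µM downward; luminescence read.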
Rab9 prom act – activates the Rab9 promoter. Huh7 Rab9 promoter-luciferase reporter, luminescence, 24 h. Potency, µM (series often up to 9.22 µM), without a hit: at the top dose activation, negative = inhibition, hits mostly activators. 320,000 compounds, 2.8% hits; also: % of control where 0% means no effect; nearly all actives have a fitted effect of over 60% in size
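Luminescence from Amplite-detected luciferase (10 minutes, ambient) reports Rab9 promoter activation. Before that, stable Rab9-luciferase Huh7 cells (1500/well, reduced-serum OP-MEM I plus 10% FBS) were exposed to compound for 24 hours at 37C.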
ELG1 genotox – genotoxicity induction in ELG1-luciferase HEK293T cells; HEK293T ELG1-luciferase reporter, luminescence, 16 h; Potency, µM (titrated, usually from 46 µM), without a hit: top-dose activity change, positive = activation, usual class: activators; 330,000 compounds, 1.3% hits; AID 504466; also: % of control where 0% means no effect; nearly all actives have a fitted effect of over 60% in size
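Step 1: seed 2,000 HEK293T ELG1-luciferase cells per well. Step 2: add compound or DMSO, incubate 16 hr at 37 °C. Step 3: ONE-Glo, 30 min at room temperature, read luminescence.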
ELG1 repair inh – inhibitors of ELG1-dependent DNA repair in HEK293T cells. 330,000 compounds, 2.3% hits. HEK293T ELG1-luciferase reporter, luminescence, 16 h; DNA damage induced by 5-fluorouridine. Potency, µM (doses to about 46.1 µM), without a hit: at the highest dose activity change, negative = inhibition, usual class: inhibitors; also: % is scaled to controls: 0 for no effect and ±100 for the full control effect; nearly all actives have a fitted effect of over 55% in size
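HEK293T cells expressing luciferase-tagged ELG1 (2,000/well) received 5-Fluorouridine plus compound or DMSO for 16 hr at 37 °C. Luciferase was read by ONE-Glo luminescence after 30 min at room temperature.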
NPC1 promoter act – activates the NPC1 promoter; Huh7 NPC1 promoter luciferase reporter, 24 h; 320,000 compounds, 2.4% hits; Potency, µM (highest dose often 9.22 µM), for the others: top-dose activation, actives largely listed as activators; also: % of control where 0% means no effect; nearly all actives have a fitted effect of over 60% in size
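Luminescence read-out of NPC1 promoter-driven luciferase in stably transfected Huh7 cells; compounds delivered in DMSO and left 24 h at 37C, 5% CO2, qHTS titration format.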
SMN2 splice up – increases expression of the SMN2 splice variant. 210,000 compounds, 2.8% hits. HEK293 SMN2-luciferase splicing reporter, luminescence, 30-36 h. Potency, µM (doses to about 46.1 µM), without a hit: at the highest dose activity change, positive = activation, hits mostly activators; also: % of control where 0% means no effect; nearly all actives have a fitted effect of over 55% in size
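HEK293 cells carry an SMN2 minigene-luciferase reporter in which exon 7 inclusion puts luciferase in frame. Cells were seeded at 2000 cells/well, attached for 10-12 hours, then exposed to compounds for 30-36 hours at 37C before ONE-Glo luminescence.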
An asterisk follows results filed as active; ? = inconclusive; nt = not tested or not shown; [ ] = remark or other dose. Sampled rows, rich in hits. Any-hit rate of the full collection: about 9.2%. Calls follow the shape of the dose curve; as a rule, active = well fitted curve in the direction sought with a large enough effect; inconclusive = small, poorly fitted or top-dose-only effect, or another doubt; inactive = no such curve, though single readings can be large; an effect the other way counts as inactive or inconclusive. Potency is read from the fitted curve at half-maximal effect.

SMILES	FLuc counter	Rab9 prom act	ELG1 genotox	ELG1 repair inh	NPC1 promoter act	SMN2 splice up
CCN1CCN(C(=O)C2CCCN(S(=O)(=O)c3cccc4nsnc34)C2)CC1 (stereo not drawn)	2%	-1%	2%	?	-3%	nt
O=C1CC(c2ccc3c(c2)OCCO3)Oc2ccc([N+](=O)[O-])cc21 (stereo not drawn)	0.27µM*	0.56µM*	0.65µM*	?	?	nt
CN(C)c1ccc(C=Nc2cnn(C)c2C(N)=O)cc1	4.8µM*	1%	?	?	-4%	nt
CCSC1=N/C(=C\c2ccc3c(c2)OCO3)C(=O)S1	-19%	1%	3%	0%	-1%	nt
Cc1nc(N2CCCCC2)sc1C(=O)c1ccc(Cl)c([N+](=O)[O-])c1	-16%	-8%	-5%	18µM*	-9%	-1%
CCOc1cc(N2CCOCC2)c(OCC)cc1NC(=O)c1oc2ccccc2c1C	-1%	2%	-8%	-1%	-13%	-1%
Cc1cccc(C(=O)c2c(N)sc3c2CCCC3)c1	1%	2%	-2%	7%	-4%	nt
CC(C)(C)NC(=O)c1cccc(NC(=O)CSc2ccccc2)c1	15µM*	3%	-4%	-6%	1%	-3%
COC(=O)c1cccc(NC(=O)c2ccc3c(c2)C(=O)N(Cc2cccnc2)C3=O)c1C	-2%	0%	-8%	13%	2%	nt
Nc1ncnc2c1ncn2[C@@H]1O[C@H](CNCc2ccc(-c3cc(C(F)(F)F)ccc3Cl)o2)[C@@H](O)[C@H]1O	nt	nt	13%	-17%	nt	nt
CCC(=O)Nc1cccc(-c2nc3ncccc3o2)c1C	2%	-2%	4%	3%	-1%	nt
CCn1nc(C)cc1C(=O)Sc1ccc(C)cc1	17µM*	-4%	0%	0%	-1%	nt
CCCCN1C(=O)/C(=C/C=C2\SCCN2C)SC1=S	13µM*	3.2µM*	25%	?	?	16µM*
Fc1ccc(-c2csc(-c3nc(-c4ccc(Br)s4)cs3)n2)cc1	2%	nt	nt	nt	nt	-1%
Cc1cccc(N2CCN(c3ncnc4c3nc3n4CCCCC3)CC2)c1C	2%	nt	nt	nt	nt	nt
CC(Sc1nnc(-c2ccccc2Br)o1)C(=O)N1CCOCC1 (stereo not drawn)	-13%	9%	7%	6%	4%	nt
Nc1ncnc(Nc2ccccn2)c1[N+](=O)[O-]	-1%	2%	-11%	?	-1%	5%
O=C(Cn1cc(SCc2c(F)cccc2Cl)c2ccccc21)N1CCCC1	17µM*	nt	nt	nt	nt	nt
Cc1nc(C(C)NC(=O)c2cc(COc3ccc(C)c(C)c3)on2)c(C)s1 (stereo not drawn)	9.5µM*	3.2µM*	?	?	2.8µM*	nt
O=C(Nc1cccc(/C=C/c2ccccn2)c1)c1ccc(-n2cncn2)c([N+](=O)[O-])c1	24µM*	18%	-42%	9.2µM*	-3%	nt
COc1ccc(CCN(/C=C2\Sc3ccccc3C2=O)C(C)=O)cc1OC	27µM*	-3%	0%	?	-5%	nt
O=C(Nc1ccc(F)c(F)c1)c1ccc(-n2cncn2)c([N+](=O)[O-])c1	3%	-4%	-6%	?	-1%	nt
CCC[C@H]1COCCS(=O)(=O)N1Cc1ccc(Br)cc1	2%	-1%	-2%	11%	-6%	nt
